Screening data: PubChem BioAssay, National Center for Advancing Translational Sciences (NCATS)
The full list was thinned out, with hits kept by preference.
Giardia kill – Giardia lamblia killing; AID 540267; Giardia lamblia trophozoite viability; 340,000 compounds, 0.15% hits; activity change, % at 7.66 µM, hits read low; in the data active means activity change below about -80%; inconclusive means between about -30% and that limit;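 further: parasites exposed to compound for two days anaerobically before the ATP read; on the % scale 0 is the no-effect control and ±100 the full control effect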
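Each well holds 100 Giardia trophozoites and compound. After two days (48 hrs) at 37 deg C in anaerobic conditions, ATP is quantified by luminescence.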
Integrin act MD – activates integrin-mediated alleviation for muscular dystrophy; alpha7betagal myoblasts, beta-gal FDG fluorescence, 48 h; Potency, µM (top dose mostly 38.3 µM), inactives show top-dose activation, most hits filed as activators; 350,000 compounds, 0.064% hits; AID 624291;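 further: potency means the concentration at half of the fitted maximal effect; 100% = response of the positive control SU9516; nearly all actives have a fitted effect of over 60% in size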
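alpha7betagal+/- myoblasts (passage 13, 250/well) treated 48 h at 37C with compounds at 1:260 dilution of DMSO stock. Lysed, then beta-galactosidase activity read as FDG fluorescence (ex 480/em 540) after 30 min, with pre-read for autofluorescence.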
RORgamma inh – blocks mouse ROR gamma transcriptional activity. 310,000 compounds, 5.4% hits. P51450. Drosophila S2 Gal4-RORgamma UAS-luciferase reporter, 20 h. Potency, µM (titrated, usually from 53.6 µM), for inactives: at the highest dose activity change, negative = inhibition, hits mostly inhibitors; further: potency means the concentration at half of the fitted maximal effect; on the % scale 0 is the no-effect control and ±100 the full control effect; nearly all actives have a fitted effect of over 60% in size
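Stably transfected Drosophila Schneider cells are the test system, with ROR gamma fused to Gal4 and luciferase under UAS control; luminescence is read after 20 hr of 700 uM copper sulfate induction at ambient temperature.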
Gal4-VP16 FLuc – Gal4-VP16 reporter inhibition counter-screen; Drosophila S2 Gal4-VP16 UAS-luciferase, luminescence, 20 h; Potency, µM (top dose mostly 53.6 µM), for the others: at the highest dose activity, negative = inhibition, usual class: inhibitors; 310,000 compounds, 3.5% hits;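 further: Gal4-VP16 expression switched on by copper sulfate through the metallothionein promoter; potency means the concentration at half of the fitted maximal effect; on the % scale 0 is the no-effect control and ±100 the full control effect; nearly all actives have a fitted effect of over 50% in size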
ERG-DNA inh – blocks human ERG Ets domain binding to DNA. P11308. fluorescence polarization, His-ERG Ets domain / labelled DNA. Potency, µM (highest dose often 76.9 µM), for the others: at the top dose FP activity, negative = inhibition, hits mostly inhibitors. 370,000 compounds, 0.028% hits; active means well fitted inhibition curve with a large enough effect in the polarisation, with a control signal flat; inconclusive means small, poorly fitted or top-dose-only effect, or effect the other way, or a change in a side signal; inactive means no such curve, though single readings can be large or run the other way; the % refers to the polarisation;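 further: polarization taken with two DNA probes labelled with fluorescein and Texas red; potency means the concentration at half of the fitted maximal effect; % of control where 0% means no effect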
Target sequence (P11308 whole entry, looked up, the tested form may be a part): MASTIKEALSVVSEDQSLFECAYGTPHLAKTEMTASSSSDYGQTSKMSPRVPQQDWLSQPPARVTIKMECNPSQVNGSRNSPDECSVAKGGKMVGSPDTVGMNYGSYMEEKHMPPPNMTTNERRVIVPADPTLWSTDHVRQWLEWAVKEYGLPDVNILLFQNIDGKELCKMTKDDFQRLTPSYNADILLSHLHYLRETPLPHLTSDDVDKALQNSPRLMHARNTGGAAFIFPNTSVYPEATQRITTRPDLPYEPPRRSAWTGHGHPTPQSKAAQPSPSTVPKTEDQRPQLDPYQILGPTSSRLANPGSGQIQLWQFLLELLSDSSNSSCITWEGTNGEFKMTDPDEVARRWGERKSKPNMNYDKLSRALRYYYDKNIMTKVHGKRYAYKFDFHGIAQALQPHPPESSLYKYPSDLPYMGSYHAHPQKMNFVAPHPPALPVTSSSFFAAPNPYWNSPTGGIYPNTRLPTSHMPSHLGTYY
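His-tagged ERG Ets domain (1 uM in the protein solution; 300mM KCl, 50mM Tris-HCl, 1mM EDTA, 1mM DTT, pH 7.5) received compound, then a probe mix of 5 nM fluorescein-DNA and 100nM Texas-615-DNA. Fluorescence polarization was read for both dyes.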
An asterisk follows results filed as active; ? = inconclusive; · = not tested or not shown; [ ] = another dose, or the depositor's remark. Unless noted, the call rests on the fitted dose curve; in most records, active means well fitted curve in the direction sought with a large enough effect; inconclusive means small, poorly fitted or top-dose-only effect, or another doubt; inactive means no such curve, though single readings can be large; an effect the other way counts as inactive or inconclusive.

SMILES | Giardia kill | Integrin act MD | RORgamma inh | Gal4-VP16 FLuc | ERG-DNA inh
COCC(C)n1c(C)cc(C(=O)COC(=O)c2c(NC(C)=O)sc(C)c2C)c1C (centres undefined) | 7 | 4% | 4.5µM* | -15% | -3%
C=CCN(CC=C)C(=S)NC(=O)/C=C/c1ccccc1 | -3 | -5% | 14µM* | -27% | -3%
C/C(=N\Nc1ncc(Cl)cc1Cl)c1ccccn1 | -28 | -71% | 0.71µM* | 14µM* | -6%
CNC(=O)CC1C(=O)N(c2ccc(Cl)cc2)C(=S)N1NC(=O)c1cccc(F)c1 (centres undefined) | -12 | 0% | ? | -15% | 6%
COC(=O)Cc1ccc(NC(=O)c2ccc(C(C)(C)C)cc2)cc1 | ? | -11% | 1.6µM* | ? | 8%
COc1ccc(CN2CCN(C(=O)C3CCC(CNS(=O)(=O)c4ccccc4)CC3)CC2)c(OC)c1OC (centres undefined) | -12 | -32% | -41% | ? | 3%
COc1cccc(CNC2CCCC2)c1 | 4 | 2%[7.66 µM] | 5% | 0% | -2%
CCCCNC(=O)COC(=O)c1c2c(nc3ccccc13)/C(=C/c1cccs1)CC2 | 5 | -15% | ? | ? | -1%
COc1cccc(OC)c1OCCCCCc1c(C)n[nH]c1C | 13 | 0% | ? | -5% | 9%
Oc1ccc(-c2cnc(-c3ccc(O)cc3)nc2)cc1 | ? | 7% | 2.5µM* | ? | -5%
Cc1ccc(OCCCc2c(C)n[nH]c2C)cc1 | 7 | -11% | 11µM* | ? | -5%
O=C(Nc1cccc2cccnc12)c1cccc([N+](=O)[O-])c1 | -21 | -5% | · | · | 0%
Cc1ccccc1OCCn1c(CCNC(=O)C2CCCCC2)nc2ccccc21 | 9 | · | · | · | -2%
COc1ccccc1CNS(=O)(=O)c1cccs1 | 21 | -1% | 21% | ? | -8%
Cn1c(=N)n(CC(=O)c2ccc(Br)s2)c2ccccc21 | -2 | -61% | 23% | 2% | -2%
Cc1nn2cc(-c3ccccc3)nc2s1 | 7 | 40% | 11µM* | ? | ·
COc1cc2c(cc1OC)C(c1ccc(-c3ccc(Cl)c(Cl)c3)o1)=NCC2 | -4 | -61% | 13µM* | ? | 3%
CC(C)(C)OC(=O)NCCCC[C@H](NC(=O)c1nc[nH]c1C(=O)N1CCN(c2ccccc2)CC1)C(=O)OC(C)(C)C | 32 | 12% | 13µM* | ? | 3%
Cc1csc(NC(=O)c2cc[n+]([O-])cc2)n1 | -8 | 14% | 14% | -22% | 12%
CC(C)(C)c1ccc(/C=C2\Oc3cc(O)ccc3C2=O)cc1 | -7 | -3% | ? | ? | -5%
OCCN(Cc1ccccc1)C(=S)NC1CCCCC1 | 2 | -32% | ? | -2% | -5%
Cn1nc(-c2ccc(Cl)cc2)c2cc(C(=O)N3CCN(c4ccccc4)CC3)sc21 | -1 | -2% | 1% | 8% | -2%
O=C(O)c1ccc2c(c1)S(=O)(=O)c1cc(N3CCN(c4cnccn4)CC3)ccc1C2=O | · | 0% | · | · | ·
O=C(COc1ccc(Br)cc1)NCCCNC(=O)c1cccnc1 | 3 | 5% | -2% | 4% | -8%
COC(=O)C1=C(C)C(c2ccc(OC)cc2)NC(=S)N1 (centres undefined) | 14 | -17% | 10µM* | -3% | -2%
SMILES | Giardia kill | Integrin act MD | RORgamma inh | Gal4-VP16 FLuc | ERG-DNA inh
CCOc1cc(-c2nccc3cc(OC)c(OC)cc23)cc(OCC)c1OCC | 13 | -41% | 8.9µM* | 5.6µM* | -3%
Cc1ccc(NC(=O)c2nc[nH]c2C(=O)NCC(=O)OC(C)(C)C)cc1 | 3 | -12% | 6.3µM* | ? | -10%
CN(C)S(=O)(=O)c1ccc(C(=O)Nc2nc(-c3cc4ccccc4o3)cs2)cc1 | 22 | 7% | ? | 6.3µM* | 2%
Cc1cc(Cl)n2c(nc3cc(F)c(F)cc32)c1C#N | 3 | -66% | 4.5µM* | 7.1µM* | 7%
C=CCNc1nc(Nc2ccccc2F)nc(OCC)n1 | -6 | 14% | 13µM* | 11%[10 µM] | -3%
COc1ccc(CCNC(=O)c2cc(-c3ccc(C)c(C)c3O)n[nH]2)cc1OC | 2 | 14% | -38% | 3% | 4%
O=C1C=CC(=O)N1CCCCCCN1C(=O)C=CC1=O | -18 | 0% | 3.2µM* | 0.89µM* | -7%
C/C(CC1CC2=C(CC1(C)C)C(C)(C)CCC2)=N\NC(N)=S (centres undefined) | 10 | -57% | 2µM* | 3.2µM* | -5%
CC(C)c1ccccc1NC(=S)NN(Cc1ccccc1)c1ccccc1 | 7 | 19% | 2.2µM* | ? | -7%
Brc1ccc(/C=N/Nc2ccccc2)cc1 | 22 | 3% | 25% | 3% | 6%
CN(C(=O)CNC(=O)c1ccc(Br)o1)C1CCCCC1 | -4 | 15% | · | · | 3%
Cc1ccsc1C(=O)OCc1nc2ccccc2c(=O)[nH]1 | 8 | 28% | ? | ? | 0%
COCCCN1C(=O)C(CC(=O)NCc2ccco2)CC(C(=O)N(C)C)=C1C (centres undefined) | · | -4% | · | · | ·
COc1ccc(C(=O)N/N=C/c2ccc3cccc(O)c3n2)cc1 | 0 | -8% | 1.4µM* | 4µM* | 0%
CCN(CC)S(=O)(=O)c1ccc(C(=O)NCc2ccc3[nH]c4c(c3c2)CCCC4)cc1 | -2 | 3% | 24% | 3% | -5%
COc1ccccc1NC(=O)Nc1ccc2c(c1)nc(C)n2C | ? | 0% | 10µM* | ? | -1%
COc1ccc(-c2ccc3c(n2)CCCN3C[C@H](O)CN2CCCc3nc(-c4ccc(Br)cc4)ccc32)cc1 | · | · | 17%[10 µM] | 1%[10 µM] | ·
Cc1cccc(C)c1-n1c(C)cc(/C=N/NC(N)=S)c1C | 2 | -9% | 0.89µM* | 0.79µM* | 2%
Cc1ccc(N=C2C(=O)Nc3ccccc32)cc1 | 8 | -9% | 0% | 3% | -8%
O=C(CCCn1c(=S)[nH]c2ccccc2c1=O)NCCSCc1ccccc1 | -2 | -35% | 13µM* | -5%[10 µM] | 14%
C/C(CCC(=O)OC[C@@H]1O[C@H](C#Cc2ccccc2)C=C[C@@H]1Oc1ccc(C)cc1)=N/OC[C@@H](O)[C@H]1O[C@H]2OC(C)(C)O[C@H]2[C@@H]1O | · | · | -2%[10 µM] | -7%[10 µM] | ·
O=C(O)CCC(=O)NNc1nc(-c2ccccc2)c2cc(Cl)ccc2n1 | -2 | 4% | 1% | -12% | 6%
O=CN/C=C/c1cc(O)ccc1O | 13 | -43% | 11µM* | 16µM* | 0%
O=c1c2ccccc2nc2n1CCO2 | -2 | 20% | 1% | 1% | 0%
Brc1cc2c(cc1/C=N/Nc1nc(N3CCCCC3)nc(N3CCCCC3)n1)OCO2 | · | · | 1.8µM* | -6% | ·
CCc1ccc(NC(=S)NCc2ccccc2)cc1 | 0 | -26% | 2.2µM* | ? | -17%
Cc1ccc(/C=N/NC(=S)N2CCOCC2)cc1 | -1 | -36% | 0.56µM* | 0.89µM* | 3%
O=C(Cc1cccc2ccccc12)Nc1nc2ccccc2[nH]1 | 11 | 26%[7.66 µM] | 7.9µM* | 8.9µM* | -4%
CC(=O)Nc1ccc2nc3c(=O)[nH]c(=O)[nH]c3nc2c1 | -3 | · | · | · | 0%
